# Assay outcomes: PubChem, National Center for Advancing Translational Sciences (NCATS)
# ALOX12 inh – Primary qHTS assay for inhibitors of human arachidonate 12S-lipoxygenase (ALOX12): Round 2; Polyunsaturated fatty acid lipoxygenase ALOX12 (Homo sapiens), P18054; purified 12hLO, xylenol orange hydroperoxide absorbance; Potency, µM (doses to about 108 µM), usual class: inhibitors; actives 1.1% (n = 580,000)
#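 Purified human 12hLO at 150 nM in 25 mM Hepes, 0.01% Triton X-100, pH 7.0, preincubated 15 min at room temperature with compound. Reaction started with 40 uM arachidonic acid, 30 min at room temperature. Hydroperoxide measured by Fe-xylenol orange, 573/405 nm absorbance ratio.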
# Pol kappa inh – qHTS for Inhibitors of Polymerase Kappa. DNA polymerase kappa (Homo sapiens), Q9UBT6. Potency, µM (highest dose often 107 µM), most hits filed as inhibitors. purified Pol kappa, fluorescent DNA synthesis assay, 10 min. actives 0.53% (n = 400,000)
#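 Kinetic fluorescence screen: compound preincubated 15 min RT with 10 nM enzyme; 50 nM substrate (final) initiates; reads at 0/10 min.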
# POLI inh – qHTS for Inhibitors of Polymerase Iota; DNA polymerase iota (Homo sapiens), Q9UNA4; Pol iota fluorescent replication assay, 10 min; Potency, µM (doses to about 115 µM), actives largely listed as inhibitors; actives 1% (n = 390,000); AID 588590, 2011
#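 Pol iota at 10 nM preincubated 15 min with compounds at room temperature; reaction started with fluorescent substrate, 50 nM final. Fluorescence read kinetically at 0 and 10 min; buffer-only wells as negative control.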
# PI5P4K alpha inh – qHTS for Inhibitors of phosphatidylinositol 5-phosphate 4-kinase (PI5P4K). max response, %. PI5P4Kalpha enzyme, ADP-Glo luminescence, 60 min; active compounds read low. Phosphatidylinositol 5-phosphate 4-kinase type-2 alpha (Homo sapiens), P48426. actives 1.2% (n = 330,000); active = max response of -50% or lower; inconclusive = between -30% and -50%; inactive = -30% or higher; also: value at the top dose of about 77 µM
# Target sequence (P48426 whole entry, looked up): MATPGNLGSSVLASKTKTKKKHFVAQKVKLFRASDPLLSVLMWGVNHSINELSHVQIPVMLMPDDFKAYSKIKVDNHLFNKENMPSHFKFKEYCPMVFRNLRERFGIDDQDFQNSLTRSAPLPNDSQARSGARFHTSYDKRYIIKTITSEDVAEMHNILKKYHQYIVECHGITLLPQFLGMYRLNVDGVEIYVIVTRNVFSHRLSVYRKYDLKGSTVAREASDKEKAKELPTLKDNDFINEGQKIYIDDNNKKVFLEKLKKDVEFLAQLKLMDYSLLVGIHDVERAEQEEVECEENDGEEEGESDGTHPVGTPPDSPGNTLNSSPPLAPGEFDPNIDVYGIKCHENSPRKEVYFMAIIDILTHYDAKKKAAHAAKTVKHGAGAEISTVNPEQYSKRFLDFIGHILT
#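 ADP-Glo luminescence end-point read after a 60 min room-temperature kinase reaction of PI5P4Kalpha plus substrate, initiated with ATP at 5 microM final. Buffer: 0.038 M HEPES pH 7.4, EGTA, 0.1% CHAPS, 5% DMSO.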
# POLH inh – qHTS for Inhibitors of Polymerase Eta. actives 1.2% (n = 390,000). DNA polymerase eta (Homo sapiens), Q9Y253. Potency, µM (highest dose often 114 µM), most hits filed as inhibitors. recombinant Pol eta, fluorescent DNA replication assay
#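 Pol eta (10 nM) was preincubated with compounds for 15 min at room temperature, after which fluorescent replication substrate (50 nM final) was added to start the reaction. Fluorescence was read kinetically at 0 and 10 min.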
# POLB inh – qHTS Assay for Inhibitors of DNA Polymerase Beta; P06746; Pol beta primer extension/strand displacement, fluorescence kinetic; Potency, µM (doses to about 114 µM), actives largely listed as inhibitors; actives 1.3% (n = 340,000); AID 485314, 2010
#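 Homogeneous kinetic assay of primer extension and strand displacement by 10 nM Pol beta, preincubated 15 min at room temperature with compound before 50 nM substrate (final) was added. Read at 0 and 10 min; four-parameter Hill fit.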
# A number is an active result; 0 = inactive; ? = inconclusive; - = no result given; ! = a repeat was not active; [ ] = another dose, or the depositor's remark. The list is not random: actives were taken first. Their share in the collection is about 2.9%. Unless noted, calls follow the shape of the dose curve; as a rule, active = well fitted inhibition curve with a large enough effect; inconclusive = small, poorly fitted or top-dose-only effect, or another doubt; inactive = no such curve, though single readings can be large or run the other way.
SMILES,ALOX12 inh,Pol kappa inh,POLI inh,PI5P4K alpha inh,POLH inh,POLB inh
N=C1/C(=C\c2ccc(SCc3ccccc3)o2)C(=O)N=C2SC(CC(=O)N3CCOCC3)=NN12,?,?,10µM,0,56.2µM,?
Cc1ccc(C)c(/C(O)=C2\C(=O)C(=O)N(c3nnc(C)s3)C2c2ccc(C(C)C)cc2)c1 (configuration not stated),45µM,-,-,-,-,-
COc1cc(OC)c2cc(C(=O)NCC(=O)Nc3nc(C)cs3)n(C)c2c1,0,-,-,-,-,-
COc1ccc(/C=C2/C(=O)N(Cc3ccccc3)N=C2C)cc1,0,0,22.4µM,0,0,0
COc1cccc(/C=C/C(=O)c2cc(C)ccc2C)c1OC,0,-,-,-,-,-
COc1ccc(S(=O)(=O)N2CCOCC2)cc1NC(=O)c1cc2c(s1)CCCC2,0,0,0,0,0,0
Cc1nc2ccc(NC(=S)NC3CC3)cc2nc1C,0,0,0,0,0,0
CNc1ccc(Br)cc(C(=O)/C=C/c2cccc(OC)c2OC)c1=O,?,0,-,0,0,20µM
COC1=C/C(=C/c2c(N)n3nc(CC(=O)N4CCCC4)sc3nc2=O)C=CC1=O,0,?,?,-56,0,0
O=C1CSC(=S)N1N=Cc1ccc2c(c1)OCO2,?,0,?,-50.8,0,-
CCN(CC)c1ccc(SS(=O)(=O)O)cc1,25.1µM!,0,?,0,?,0
CN(C)c1ccc(C(=C2C=CC(=[N+](C)C)C=C2)c2c(O)c(S(=O)(=O)[O-])cc3cc(S(=O)(=O)O)ccc23)cc1,-,8.9µM,?,-,-,-
N=C1C(c2nc3ccccc3[nH]2)=C(O)CN1c1ccccc1,0,0,0,0,0,0
O=C(CNC(=O)c1ccccc1Cl)N/N=C/c1ccc2c(c1)OCO2,0,0,0,0,0,0
FC(F)(F)c1cccc(N/N=C/c2ccc(Br)cc2)c1,0.79µM,-,-,-,-,-
COc1ccccc1NC(=O)CCNS(=O)(=O)c1ccc2[nH]c(=O)oc2c1,0,?,?,0,25µM,0
C=CCOc1ccc(/C=C2\SC(=S)N(NS(=O)(=O)c3ccccc3)C2=O)cc1,?,0,?,-56,25µM,?
O=[N+]([O-])c1ccc(NS(=O)(=O)c2ccc(I)s2)c([N+](=O)[O-])c1,16µM,-,-,-,-,-
CCC(=O)Nc1ccc(C(=O)NNC(=O)C(c2ccccc2)c2ccccc2)cc1,0,0,0,0,?,45µM
COc1ccc2c(c1)CCc1sc(NC(=O)c3cccc(Br)c3)nc1-2,?,0,0,-,0,0
CC(/C=N/n1c(-c2ccccc2)n[nH]c1=S)=C\c1ccco1,?,0,0,-,?,?
C1=CC2c3ccccc3NC(c3ccncc3)C2C1 (configuration not stated),?,0,?,-57.4,?,0
Fc1cccc(-c2nc(COc3ccc(Br)cc3F)co2)c1,32µM,-,-,-,-,-
CCN(CC)C(=O)CN(c1ccc2c(c1)OCO2)S(C)(=O)=O,0,0,?,-,0,89µM
N=C1/C(=C/c2coc3ccccc3c2=O)C(=O)N=C2SC(c3ccco3)=NN12,-,?,?,-78,3.2µM,0
SMILES,ALOX12 inh,Pol kappa inh,POLI inh,PI5P4K alpha inh,POLH inh,POLB inh
Cc1ccc2c(c1)C1C=CCC1C(C(=O)O)N2 (configuration not stated),-,-,-,-,-,3.55µM
CCCCCC1C(=O)CCC1CC(=O)O (configuration not stated),-,0,-,-,-,-
O=[N+]([O-])c1c(-c2cscn2)[nH]c2ccccc12,0,-,-,-,-,-
CC(=O)C1=CCC(c2ccc(C)o2)N(S(=O)(=O)c2ccc(C)cc2)C1 (configuration not stated),10µM,-,-,0,-,-
COc1ccc2c(c1)oc(=O)c1ccccc12,0,0,0,0,0,0
C/C=C/C(=O)Nc1cccc(C2=NOC3(C2)C[C@@H](C(N)=O)N(C(=O)c2cc([N+](=O)[O-])cc([N+](=O)[O-])c2C)C3)c1 (some centres not stated),?,0,0,0,0,0
CCNc1ncc2nc(C)c(=O)n(C[C@H]3CCCO3)c2n1,0,0,-,-,-,-
COC1CCN(Cc2c(C(=O)N3CCc4ccccc4C3)nc3ccc(Cl)cn23)CC1,0,0,0,0,0,0
Cc1cccc(N/N=C/c2ccc(C#N)cc2)c1,18µM,-,-,-,-,-
CN(C)CCN(Cc1ccc(Cl)cc1)c1ccccn1,0,0,0,0,0,0
Cc1c(C(=O)Nc2nc(-c3ccccn3)cs2)oc2ccccc12,-,?,?,-59,?,-
COc1ccccc1NCC(=O)c1ccc(C)c(C)c1,15.8µM,0,0,0,0,0
CC1=NN(c2ccc(S(=O)(=O)O)cc2C)C(=O)C1,0,0,0,0,?,0
O=c1cc(CO)oc(CN2CCN(c3cccc(C(F)(F)F)c3)CC2)c1O,1.4µM,0,0,0,0,0
Cc1ccc(NC(=S)NNc2ccc(C(=O)O)cc2[N+](=O)[O-])cc1C,1.4µM,0,?,0,0,-
Cc1c(OCC(=O)Nc2ccc(F)cc2)c(=O)ccn1C,0,-,-,-,-,-
O=C(Cc1n[nH]c(=O)c2ccccc12)NCC(=O)N1CCN(c2ccccc2)CC1,11µM,-,-,-,-,-
Cc1ccc(NC2c3ncccc3C(=O)N2c2ccccc2C)cc1C (configuration not stated),10µM,0,56µM,0,0,0
CCN(c1ccccc1)S(=O)(=O)c1ccc(N2CCN(c3ccc(O)cc3)CC2)nc1,20µM,0,0,0,0,-
COC(=O)c1scc(-c2ccc(C)cc2)c1S(=O)(=O)Nc1cccc(C)c1,0,-,-,-,-,-
C#CCNC(=O)N1CCN(c2ccc(F)cc2)CC1,0,-,-,-,-,-
COc1ccccc1-n1cc(-c2ccccc2)c2c(=S)nc[nH]c21,44.7µM,0,0,0,0,0
CC(C)(Oc1ccc(Cl)cc1)C(=O)OCCCOC(=O)C(C)(C)Oc1ccc(Cl)cc1,0[22.9 µM],-,-,-,-,-
COc1ccc(-c2cn3c(n2)sc2cc(C(=O)NCCCN4CCCCC4)ccc23)cc1,?,0,0,-,?,0
COc1cc(OC)c(OC)cc1CNC(=O)c1nn(Cc2ccccc2)c(=O)c2ccccc12,0,-,-,-,-,-
SMILES,ALOX12 inh,Pol kappa inh,POLI inh,PI5P4K alpha inh,POLH inh,POLB inh
CCOc1ccc(OCC)c(NC(=O)CN2CCN(c3ccc(C)cc3C)CC2)c1,?,0,0,0,0,0
O=C(Cc1ccc(-c2ccccc2)cc1)N1CCN(S(=O)(=O)c2ccc3ccccc3c2)CC1,0,-,-,-,-,-
C/C(=N\NC(=O)CNc1cccc(C(F)(F)F)c1)c1ccc(Br)cc1,0,0,0,0,0,0
N#Cc1ccc2cc[nH]c2c1,0,-,-,-,-,-
Cc1ccc(C)c(C(NC(=O)c2ccccc2)c2cccnc2)c1 (configuration not stated),0,-,-,-,-,-
COc1cc(NC(=O)c2ccco2)c(OC)cc1NC(=O)c1cc(OC)c(OC)c(OC)c1,0,0,0,-,0,40µM
